Measurements taken from PubChem BioAssay.
Several values for one entry are separate records, joined by “and”; a condition that tells them apart may be missing. Identical values can stand only once. Activity calls are given as the source filed them.

What was measured:
[1] = small molecules captured by biotinylated probe aFSTL3 – biochemical, small-molecule microarray, fluorescence 635/667, stem cell growth factor project, primary screen (AID 1064); settings: higher = more signal;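 further: measures binding of the biotinylated anti-FSTL3 antibody to printed compounds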
[2] = binders from COS7 lysate, DM2A8 probe, primary screen, torsin A project, cell lysate, small-molecule microarray, fluorescence 635/667 (AID 1065); settings: higher = more signal, COS7 lysate expressing mutant human TOR1A
[3] = small molecules captured by biotinylated probe aFGF2 – biochemical, small-molecule microarray, fluorescence 635/667, stem cell growth factor project, primary screen (AID 1067); settings: higher = more signal;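 further: measures binding of biotinylated aFGF2 protein to printed compounds on slides; z-score merges feature fluorescence and signal-to-noise across triplicate slides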
[4] = small molecules captured by biotinylated probe aFGF10 – biochemical, small-molecule microarray, fluorescence 635/667, stem cell growth factor project, primary screen (AID 1071); settings: higher = more signal;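 further: score merges 667 nm spot intensity and signal to noise from triplicate slides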
[5] = target: Neurogenic locus notch homolog protein 2 (Homo sapiens) (UniProt Q04721); experiment: small molecules binding Notch2 protein – biochemical, small-molecule microarray, 635 nm fluorescence, stem cell growth factors, primary screen (AID 1073); settings: higher = more signal
Chain of Neurogenic locus notch homolog protein 2 (Homo sapiens) (Q04721 whole entry, looked up, canonical isoform): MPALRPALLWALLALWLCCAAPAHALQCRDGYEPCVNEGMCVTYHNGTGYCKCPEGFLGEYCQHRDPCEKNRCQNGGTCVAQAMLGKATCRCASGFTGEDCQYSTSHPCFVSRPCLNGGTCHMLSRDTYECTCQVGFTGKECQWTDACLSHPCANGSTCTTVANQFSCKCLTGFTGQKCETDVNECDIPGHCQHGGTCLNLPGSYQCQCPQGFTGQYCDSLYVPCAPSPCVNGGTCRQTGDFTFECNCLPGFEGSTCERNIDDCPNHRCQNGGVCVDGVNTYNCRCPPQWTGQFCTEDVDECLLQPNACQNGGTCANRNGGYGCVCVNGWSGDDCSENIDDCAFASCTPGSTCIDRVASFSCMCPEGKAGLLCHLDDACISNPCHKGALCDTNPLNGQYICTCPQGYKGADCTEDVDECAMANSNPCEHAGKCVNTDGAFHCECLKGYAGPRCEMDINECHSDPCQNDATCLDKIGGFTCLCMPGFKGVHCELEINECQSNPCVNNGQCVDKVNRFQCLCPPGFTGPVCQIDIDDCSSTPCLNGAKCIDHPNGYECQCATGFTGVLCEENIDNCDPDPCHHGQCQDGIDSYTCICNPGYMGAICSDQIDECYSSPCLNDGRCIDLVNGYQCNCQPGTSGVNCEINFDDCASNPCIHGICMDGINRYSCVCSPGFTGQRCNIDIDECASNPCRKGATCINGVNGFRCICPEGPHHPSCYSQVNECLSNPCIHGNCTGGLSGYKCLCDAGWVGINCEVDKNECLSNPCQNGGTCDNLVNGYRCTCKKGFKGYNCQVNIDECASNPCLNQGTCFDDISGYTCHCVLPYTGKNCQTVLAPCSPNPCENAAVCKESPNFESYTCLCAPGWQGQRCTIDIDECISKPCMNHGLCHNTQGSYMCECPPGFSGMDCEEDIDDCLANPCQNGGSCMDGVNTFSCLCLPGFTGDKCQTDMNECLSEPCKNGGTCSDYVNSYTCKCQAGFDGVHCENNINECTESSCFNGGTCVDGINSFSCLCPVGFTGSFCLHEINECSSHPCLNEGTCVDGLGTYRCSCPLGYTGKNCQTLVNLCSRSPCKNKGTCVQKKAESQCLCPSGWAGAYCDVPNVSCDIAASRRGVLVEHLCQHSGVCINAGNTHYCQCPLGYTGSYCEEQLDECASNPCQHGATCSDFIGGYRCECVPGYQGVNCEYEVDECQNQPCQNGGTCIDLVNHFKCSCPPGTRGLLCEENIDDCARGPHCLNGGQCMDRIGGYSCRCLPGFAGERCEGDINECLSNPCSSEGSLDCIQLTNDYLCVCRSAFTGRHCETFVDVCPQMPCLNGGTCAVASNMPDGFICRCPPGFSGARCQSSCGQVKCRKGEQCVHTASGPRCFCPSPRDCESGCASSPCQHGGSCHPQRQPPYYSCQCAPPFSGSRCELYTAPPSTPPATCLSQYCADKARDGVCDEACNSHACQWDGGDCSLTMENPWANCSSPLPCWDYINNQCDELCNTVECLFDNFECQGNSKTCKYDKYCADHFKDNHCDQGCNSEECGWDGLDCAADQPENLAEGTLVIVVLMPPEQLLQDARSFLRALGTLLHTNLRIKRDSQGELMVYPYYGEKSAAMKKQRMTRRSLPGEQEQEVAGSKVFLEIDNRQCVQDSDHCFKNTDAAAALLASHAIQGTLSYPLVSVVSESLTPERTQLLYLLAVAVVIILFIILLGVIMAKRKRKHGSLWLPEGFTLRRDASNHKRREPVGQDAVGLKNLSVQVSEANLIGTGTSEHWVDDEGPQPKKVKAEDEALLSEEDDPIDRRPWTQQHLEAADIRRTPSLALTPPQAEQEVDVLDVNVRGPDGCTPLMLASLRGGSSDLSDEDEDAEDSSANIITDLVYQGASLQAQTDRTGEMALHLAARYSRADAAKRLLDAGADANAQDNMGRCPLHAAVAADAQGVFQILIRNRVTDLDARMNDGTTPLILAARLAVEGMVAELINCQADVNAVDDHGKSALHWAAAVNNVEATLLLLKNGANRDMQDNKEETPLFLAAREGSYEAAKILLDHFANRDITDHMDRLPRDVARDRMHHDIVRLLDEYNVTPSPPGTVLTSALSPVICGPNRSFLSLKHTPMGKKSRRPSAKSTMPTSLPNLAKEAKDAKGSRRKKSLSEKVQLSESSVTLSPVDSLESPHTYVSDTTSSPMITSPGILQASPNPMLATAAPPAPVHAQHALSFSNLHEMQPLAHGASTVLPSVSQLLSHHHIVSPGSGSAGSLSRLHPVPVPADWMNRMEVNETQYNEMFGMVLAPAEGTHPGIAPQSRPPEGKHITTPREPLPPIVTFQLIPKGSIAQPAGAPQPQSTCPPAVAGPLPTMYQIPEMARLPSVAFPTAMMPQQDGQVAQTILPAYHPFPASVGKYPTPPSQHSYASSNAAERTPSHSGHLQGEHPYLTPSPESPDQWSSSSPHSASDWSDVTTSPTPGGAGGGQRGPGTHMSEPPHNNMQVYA

[6] = target: Pro-neuregulin-1, membrane-bound isoform (Homo sapiens) (UniProt Q02297); experiment: small molecules binding neuregulin-1 protein – biochemical, small-molecule microarray, fluorescence 635/667, psychiatric disease protein project, primary screen (AID 1075); settings: NRG1 binding, 635 nm fluorescence, higher = more signal;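 further: score combines 667 nm spot fluorescence with signal to noise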
Chain of Pro-neuregulin-1, membrane-bound isoform (Homo sapiens) (Q02297 whole entry, looked up, the tested form may be a part, canonical isoform): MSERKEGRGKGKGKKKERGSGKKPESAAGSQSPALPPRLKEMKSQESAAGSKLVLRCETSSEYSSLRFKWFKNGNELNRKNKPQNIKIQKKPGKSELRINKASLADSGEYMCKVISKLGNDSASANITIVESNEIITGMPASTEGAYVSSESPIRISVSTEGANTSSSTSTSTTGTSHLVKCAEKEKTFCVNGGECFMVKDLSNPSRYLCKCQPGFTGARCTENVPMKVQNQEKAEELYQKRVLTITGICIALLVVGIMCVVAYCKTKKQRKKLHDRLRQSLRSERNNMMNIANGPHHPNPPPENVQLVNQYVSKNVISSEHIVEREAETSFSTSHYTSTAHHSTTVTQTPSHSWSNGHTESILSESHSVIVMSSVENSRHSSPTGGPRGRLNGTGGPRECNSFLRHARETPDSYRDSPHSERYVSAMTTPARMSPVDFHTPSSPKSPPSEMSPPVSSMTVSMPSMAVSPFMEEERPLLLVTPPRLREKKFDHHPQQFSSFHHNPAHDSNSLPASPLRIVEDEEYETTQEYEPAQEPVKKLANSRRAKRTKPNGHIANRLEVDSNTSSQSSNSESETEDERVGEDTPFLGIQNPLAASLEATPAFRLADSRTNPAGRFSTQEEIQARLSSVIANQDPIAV

[7] = tested on: Neuregulin-1 EGF-like domain; experiment: small molecules binding NRG1 EGF domain – biochemical, small-molecule microarray, 635 nm fluorescence, primary screen (AID 1081); settings: higher = more signal;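 further: binding of the protein to compounds printed on small-molecule microarray slides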
[8] = FRG1 expression reporter modulators in myotubes – cell-based, C2C12 myotubes, firefly/Renilla luciferase, luminescence, FRG1 inhibition for FSHD, primary screen (AID 1084); settings: FRG1 promoter luciferase, higher = more signal, called active from +8 up or from −8 down
[9] = small molecules captured by biotinylated probe aFST – biochemical, small-molecule microarray, fluorescence 635/667, stem cell growth factor project, primary screen (AID 1086); settings: higher = more signal;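 further: score merges 667 nm fluorescence with signal-to-noise of each printed compound spot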
[10] = binders of probe aHhip on microarray, primary screen, stem cell growth factor project, biochemical, small-molecule microarray, fluorescence 635/667 (AID 1087); settings: higher = more signal;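 further: score merges spot fluorescence at 667nm with spot signal to noise ratio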
[11] = tested on: PRMT1 (protein arginine N-methyltransferase 1); experiment: small molecules binding arginine methyltransferase PRMT1 – biochemical, small-molecule microarray, 635 nm fluorescence, primary screen (AID 1088); settings: higher = more signal;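 further: binding of Prmt1 protein to compounds spotted on small-molecule microarray slides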
[12] = growth effects on S. cerevisiae YJM789 – YJM789 clinical isolate, OD600, 24 h, basal, primary screen (AID 1089); settings: higher = more signal, called active from +8 up or from −8 down;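 further: growth of clinical yeast isolate S. cerevisiae YJM 789 seeded 1000 cells per well; test concentration not given here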
[13] = S. pombe growth modifiers, basal conditions – strain 972, OD600, 24 h, no modulator, primary screen (AID 1090);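 further: basal condition with compound alone and no growth modifier present; test concentration not given here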; settings: S. pombe 972 growth, higher = more signal, called active from +8 up or from −8 down
[14] = budding yeast growth modifiers under rapamycin – strain BY4716, OD600, 96 h, primary screen (AID 1091); further: test concentration not given here; settings: S. cerevisiae BY4716 + rapamycin, higher = more signal, called active from +8 up or from −8 down
[15] = target: Torsin-1A-interacting protein 2 (Homo sapiens) (UniProt Q8NFQ8); experiment: small molecules binding lysate-expressed LULL1 – cell lysate, human LULL1 lysate, 635/667 nm fluorescence, primary screen (AID 1092); settings: small-molecule microarray, hLULL1 lysate binding, 635 nm fluorescence; higher = more signal;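 further: probe is lysate of COS7 cells overexpressing human LULL1; score merges per-feature 667 nm fluorescence with signal-to-noise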
Chain of Torsin-1A-interacting protein 2 (Homo sapiens) (Q8NFQ8 whole entry, looked up): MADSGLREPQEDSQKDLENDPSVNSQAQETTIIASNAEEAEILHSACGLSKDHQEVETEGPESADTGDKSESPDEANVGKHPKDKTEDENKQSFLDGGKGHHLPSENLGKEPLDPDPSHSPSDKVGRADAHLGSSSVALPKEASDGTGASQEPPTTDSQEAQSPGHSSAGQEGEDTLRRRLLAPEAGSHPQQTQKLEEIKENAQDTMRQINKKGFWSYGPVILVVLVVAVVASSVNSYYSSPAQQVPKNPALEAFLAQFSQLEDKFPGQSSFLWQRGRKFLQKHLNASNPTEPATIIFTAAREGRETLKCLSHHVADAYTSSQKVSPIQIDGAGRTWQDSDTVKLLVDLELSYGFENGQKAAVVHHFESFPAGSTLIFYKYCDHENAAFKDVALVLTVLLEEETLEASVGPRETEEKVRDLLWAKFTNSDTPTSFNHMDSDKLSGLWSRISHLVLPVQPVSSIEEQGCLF

[16] = optical density change of DRC41 E. coli – strain DRC41, OD650, 24 h, E. coli filamentation project, primary screen (AID 1093);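 further: MC1000 strain lacking acrAB efflux and sulA so SOS filamentation is blocked; test concentration not given here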; settings: E. coli DRC41 growth, higher = more signal, called active from +8 up or from −8 down
[17] = probe aLefty2 binding to arrayed compounds – biochemical, biotinylated probe, 635/667 nm fluorescence, primary screen (AID 1094); settings: small-molecule microarray, higher = more signal;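 further: score merges spot fluorescence near 667 nm with spot signal-to-noise ratio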
[18] = tested on: Noggin (protein binding on small-molecule microarray); experiment: small molecules binding Noggin protein – biochemical, 635/667 nm fluorescence, primary screen (AID 1095); settings: 635 nm fluorescence, higher = more signal;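 further: score merges 667 nm feature fluorescence with signal to noise over triplicate slides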
[19] = target: Neurogenic locus notch homolog protein 3 (Homo sapiens) (UniProt Q9UM47); experiment: small molecules binding NOTCH3 protein – biochemical, 635/667 nm fluorescence, primary screen (AID 1096); settings: small-molecule microarray, 635 nm fluorescence, higher = more signal
[20] = probe aEGFR binding to arrayed compounds – biochemical, biotinylated probe, 635/667 nm fluorescence, primary screen (AID 1097); settings: small-molecule microarray, higher = more signal;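 further: probe is a biotinylated anti-EGFR antibody binding compounds printed on slides; score combines fluorescence near 667 nm and signal to noise of each spot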

SMILES	composite z-score [1]	composite z-score [2]	composite z-score [3]	composite z-score [4]	composite z-score [5]	composite z-score [6]	composite z-score [7]	z-score [8]	composite z-score [9]	composite z-score [10]	composite z-score [11]	z-score [12]	z-score [13]	z-score [14]	composite z-score [15]	z-score [16]	composite z-score [17]	composite z-score [18]	composite z-score [19]	composite z-score [20]
C[N+](C)(C)CCCCCCNC(=O)[C@H]1C[C@H]2C(=O)N[C@@H](CCCC[N+](C)(C)C)C(=O)N2[C@H]1c1cccc(OCCO)c1	-0.54 and 1.52	0.5 and 0.444	-0.0546 and 0.0108	-0.232 and 0.0517	-0.004 and -0.276	0.55 and -0.353	1.2 and 1.47	3.98 (inactive) and 3.53 (inactive)	0.469 and 0.696	-0.293 and 0.535	1.46 and 0.0165	-2.56 (inactive) and 0.455 (inactive)	-1.18 (inactive) and -0.331 (inactive)	0.162 (inactive) and 1.01 (inactive)	2.99 and 0.566	0.598 (inactive) and -0.404 (inactive)	-0.0589 and 0.582	1.94 and 0.904	1.01 and -0.0712	-0.0703 and 0.127
C=CCN(CCCCC)C(=O)C(c1cccs1)N(C(=O)/C=C\C(=O)O)c1c(Cl)cccc1CO (stereo not given)	0.0175 and 0.264	-0.764 and -0.654	-0.21 and -0.122	-1.57 and -1.12	-2.35 and -1.74	1.12 and -0.954	0.683 and 0.526	-0.383 (inactive) and 0.395 (inactive)	-0.655 and -1.1	-0.128 and -0.323	-0.399 and -0.874	0.0767 (inactive) and -0.389 (inactive)	-0.186 (inactive) and -0.149 (inactive)	-0.288 (inactive) and -0.446 (inactive)	2.54 and 0.687	-0.422 (inactive) and -0.448 (inactive)	0.0503 and -0.151	-2.9 and -1.86	-0.864 and -1.23	-0.348 and -0.216
C=CC[C@@H](O)c1ccc(O)c(F)c1	1.77 and 0.459	0.897 and -0.727	-0.0695 and -0.194	-0.03 and -1.69	-1.42 and -2.14	-0.627 and -0.0657	0.684 and 0.704	0.572 (inactive) and -1.4 (inactive)	-0.922 and -0.799	-0.132 and 0.0392	-0.508 and -0.514	0.442 (inactive) and -0.907 (inactive)	-0.6 (inactive) and -1.52 (inactive)	-0.389 (inactive) and -1.67 (inactive)	-0.471 and -1.19	0.336 (inactive) and 1.94 (inactive)	-0.0329 and -0.0221	-2.36 and -0.702	-1.4 and -0.883	-0.384 and -0.381
C=CCN(C(=O)C(c1cccs1)N(C(=O)/C=C\C(=O)O)c1ccc(CCO)cc1)C(C)(C)C (stereo not given)	0.396 and 0.476	-0.534 and -0.804	-0.212 and -0.192	-0.439 and -1.66	-0.898 and -1.52	1.04 and 2.28	0.71 and 1.3	1.28 (inactive) and 0.16 (inactive)	-0.23 and -0.706	-0.0618 and -0.134	-0.417 and -0.231	-0.042 (inactive) and 0.181 (inactive)	-0.701 (inactive) and 0.442 (inactive)	-0.3 (inactive) and -0.104 (inactive)	3.58 and 3.17	0.286 (inactive) and -0.294 (inactive)	-0.0964 and -0.116	-2.17 and -1.9	-0.583 and -1.21	-0.106 and -0.209
O=C1[C@H]2[C@H]3[C@H](O)[C@H](O)CC(=NOCc4ccccc4)[C@H]3CC[C@H]2C(=O)N1Cc1ccccc1	-0.51	0.887	-0.109	0.186	0.189	-0.226	-0.263	0.224 (inactive)	0.223	-0.274	-1	-2.04 (inactive)	-2.07 (inactive)	-1.04 (inactive)	-0.336	0.582 (inactive)	-0.234	0.439	0.273	-0.126
C=CCN(CCCC)C(=O)C1N(CCCCCCO)C(=O)C2C(C(=O)O)C3C=CC21O3 (stereo not given)	1.42 and 1.34	-0.0373 and -0.98	-0.153 and -0.112	-0.0134 and -0.092	-2.57 and -2.12	-0.506 and 0.0117	0.796 and 1.46	0.591 (inactive) and 0.91 (inactive)	-1.41 and -0.957	-0.383 and -0.204	-0.448 and -0.52	0.0812 (inactive) and -0.104 (inactive)	0.496 (inactive) and -0.0666 (inactive)	-0.282 (inactive) and -0.642 (inactive)	-0.179 and 2.36	-0.909 (inactive) and -0.855 (inactive)	0.0397 and -0.0936	-3.5 and -2.6	-1.8 and -1.2	-0.485 and -0.356
Cc1cc2c(nc1C)CCCN2CC(C)ON=C[C@@H](C)[C@H](OCc1ccccc1)C(C)C (stereo not given in full)	-0.461	0.478	-0.0724	-0.0706	-0.461	-0.869	-0.868	-0.201 (inactive)	0.374	0.102	-1.37	0.481 (inactive)	0.514 (inactive)	1.24 (inactive)	-0.817	0.448 (inactive)	-0.134	0.41	0.298	-0.068
C=CCN(C(=O)C1N(CCOCCO)C(=O)C2C(C(=O)O)C3C=CC21O3)c1ccc(OC)cc1 (stereo not given)	1.11 and 1.65	-1.59 and -1.21	-0.184 and -0.254	-0.719 and -1.97	-2.35 and -1.84	0.555 and 2.07	0.328 and 0.86	-0.408 (inactive) and -0.715 (inactive)	-0.654 and -0.932	-0.581 and -0.349	-0.968 and -2.33	-0.248 (inactive) and -0.0945 (inactive)	-0.188 (inactive) and -0.571 (inactive)	-0.348 (inactive) and -0.662 (inactive)	-0.408 and 1.86	0.612 (inactive) and 1.52 (inactive)	-0.158 and 0.0873	-1.79 and -3.14	-0.59 and -0.715	-0.348 and -0.276
